As usually defined, the inhibition is the relative decrease from the control value, in per cent.

Out of some 96,000 compounds screened, about 20,000 (21%) were called active.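 Rule for the calls: active = CYP2C19 inhibition above a set limit at 5 µM in the primary screen (cut at about 50% in these data); inactive = the rest.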 Only a sample is shown.

Cytochrome P450 2C19 (Homo sapiens), sequence (P33261 whole entry, looked up): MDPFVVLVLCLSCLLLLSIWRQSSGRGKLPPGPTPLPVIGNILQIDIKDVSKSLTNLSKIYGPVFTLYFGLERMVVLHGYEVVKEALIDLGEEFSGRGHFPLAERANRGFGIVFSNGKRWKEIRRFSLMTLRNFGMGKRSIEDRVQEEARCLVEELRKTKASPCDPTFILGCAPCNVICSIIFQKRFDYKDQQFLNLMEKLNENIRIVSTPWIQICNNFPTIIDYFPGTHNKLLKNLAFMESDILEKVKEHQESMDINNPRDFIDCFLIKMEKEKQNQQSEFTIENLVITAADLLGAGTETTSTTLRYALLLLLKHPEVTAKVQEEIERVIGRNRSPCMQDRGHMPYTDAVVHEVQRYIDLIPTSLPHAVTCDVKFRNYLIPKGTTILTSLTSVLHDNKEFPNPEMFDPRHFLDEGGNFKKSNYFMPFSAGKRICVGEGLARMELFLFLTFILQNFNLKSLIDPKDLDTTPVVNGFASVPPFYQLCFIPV

This experiment addresses Cytochrome P450 2C19 (Homo sapiens) (UniProt P33261). The experiment can be described thus: blockers of cytochrome P450 2C19 activity – biochemical, luminescence, ADME assay, primary screen (AID 778).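 Note: plate controls were negative control wells for no effect and 2.5 mM tranylcypromine positive control for full effect.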 The note with it: CYP2C19 Supersomes, luciferin-H EGE luminescence, 30 min; at 5 µM; active compounds read high.
As to `CCOc1ccc(C(O)Cn2c(=N)n(CCN3CCCCC3)c3ccccc32)cc1` (stereo not drawn), the inhibition was 9.8% (inactive).

As to `O=c1cc(Cn2nnc(-c3ccc(Cl)cc3)n2)nc2sccn12`, the inhibition is 65.5% (active).

Consider `O=C(NCCCN1CCCCC1)c1ccc2c(c1)NC(=O)C(N1CCOCC1)S2` (stereo not drawn), for which the inhibition was -20.4% (inactive).

`Cc1csc2ncc(C(=O)N(Cc3ccccc3)c3ccccn3)c(=O)n12`: the inhibition is 0.8% (inactive).

For `COCn1c(COc2ccccc2)nc2ccccc21`, the inhibition was 51.4% (active).

On to `COc1cc(C2C(C(=O)Nc3ccccc3OC)=C(C)Nc3ncnn32)ccc1O` (stereo not drawn), for which the inhibition is -5% (inactive).

Consider `Cn1c2c(c(=O)n(C)c1=O)CN(Cc1ccco1)CN2`, for which the inhibition is 0.4% (inactive).

As for `COc1ccc(C2CC(=O)n3c(nc4ccccc43)S2)cc1OC` (stereo not drawn), the inhibition was 11.9% (inactive).

With `Cc1ccc(-c2nc(CS(=O)CC(=O)NC3CCCC3)c(C)o2)cc1` (stereo not drawn), the inhibition is 32.1% (inactive).

For `Nc1nc(SCc2ccccc2Cl)n[nH]1`, the inhibition was 0.1% (inactive).

Consider `Clc1cccc(-c2nc3nc4ccccc4nc3n2Cc2ccco2)c1`, for which the inhibition was 1.8% (inactive).

On to `Cc1cc(NS(=O)(=O)c2ccccc2)no1`, for which the inhibition is -16.4% (inactive).

For the compound `NC(=O)C1CC=CCC1C(=O)OCC(Cl)=C(Cl)Cl` (stereo not drawn), the inhibition is 22% (inactive).

Regarding `CC(=O)NC1(c2cccc(F)c2)CCN(CC(=O)NC(C)C)CC1`, the inhibition was 3.9% (inactive).

`O=C(Cn1nc(C(F)(F)F)c2c1CCC2)NCc1ccc(F)cc1`: the inhibition was 45.9% (inactive).

As for `CCOC(=O)c1c(N)sc(C(C)=O)c1C`, the inhibition is 22.5% (inactive).

Take `O=C1c2ccccc2C(O)N1Cc1ccccc1` (stereo not drawn): the inhibition was 60.9% (active).

As for `CCOC(=O)N1CCN(Cc2oc(CO)cc(=O)c2O)CC1`, the inhibition is 5.4% (inactive).

For the compound `CCOc1ccc(S(=O)(=O)n2ccnc2)c2ccccc12`, the inhibition is 66.5% (active).

In the case of `CCC(=O)Nc1ccccc1N1CCN(S(C)(=O)=O)CC1`, the inhibition is 10.6% (inactive).

Take `O=C(CN1CCOCC1)Nc1c2c(nc3c1CCC3)CCC2`: the inhibition was -3% (inactive).

With `Cc1ccc(S(=O)(=O)NCc2nc3ccccc3c(=O)n2N)cc1`, the inhibition was -4% (inactive).

For `CCOc1ccc(NC(=O)CSc2nc3c(c(=O)n2-c2ccccc2OC)SCC3)cc1`, the inhibition is 37.5% (inactive).

Take `CCc1nnc(NC(=O)CCC(=O)NCc2ccccc2OC)s1`: the inhibition was -8% (inactive).

`C[N+]1(CCNC(=O)/C=N/O)CCCCC1`: the inhibition is 3.7% (inactive).

On to `CCCNC(=O)NCc1ccc(N2CCCC2=O)cc1`, for which the inhibition was 3.6% (inactive).

Consider `Cc1ccc(Cc2c(C)nc3nc(SCC(=O)NCCN4CCOCC4)nn3c2C)cc1`, for which the inhibition was -3.1% (inactive).

As to `CCOCCCNC(=O)Cc1cc(=O)[nH]c(=O)[nH]1`, the inhibition is -18.9% (inactive).

For the compound `CC1(C)CC(=O)C(C=NCc2cccnc2)=C(O)C1`, the inhibition was 14.2% (inactive).

In the case of `Cc1ccc(-c2nn(-c3ccccc3)cc2/C=N/NC(=O)c2ccc3c(c2)OCO3)cc1`, the inhibition is 49.9% (inactive).

As for `CCC(CC)c1nnc(NS(=O)(=O)Cc2ccccc2)s1`, the inhibition is -10.5% (inactive).

In the case of `CCOC(=O)c1sc(NC(=O)CSc2nnc(-c3ccco3)o2)c(C(=O)OCC)c1C`, the inhibition is 25.2% (inactive).

`O=C(CSc1nc2ncccc2[nH]1)Nc1ccc2c(c1)OCCO2`: the inhibition is 82.3% (active).

As for `C=CCn1c(=S)[nH]c2nc3c(cc2c1=O)COC(C)(C)C3`, the inhibition is 41.9% (inactive).

Consider `Cc1[nH]c2ccccc2c1C(=O)CSCC(=O)O`, for which the inhibition was 0.7% (inactive).

For the compound `Fc1ccccc1COc1ccccc1CNCc1ccncc1`, the inhibition is 96.3% (active).

Take `Cn1sc(NC(=O)c2ccccc2)nc1=O`: the inhibition is 0.2% (inactive).

Regarding `Cc1cc(C)n(-c2nc(SCC(=O)N3CCCC3)c3c4c(sc3n2)CCCC4)n1`, the inhibition was 49.7% (inactive).

For the compound `CCc1nc(C)cn1S(=O)(=O)c1cc(OC)c(C)cc1C`, the inhibition was 45.7% (inactive).

Turning to `COc1ccc(S(=O)(=O)N2CCN(C(=O)c3cccs3)CC2)cc1OC`, the inhibition is 43.6% (inactive).

For the compound `Cc1[nH]nc(-c2ccc(OCc3cnn(-c4ccccc4)c3)cc2O)c1Oc1ccc(Cl)cc1`, the inhibition is 20.9% (inactive).

Take `CCCCN=C(N)/C(C(=O)OCC)=C(\O)c1ccc(OC)cc1`: the inhibition is 54.8% (active).

With `CNC(=O)c1nnn(-c2ccccc2)c1C(=O)NC`, the inhibition was -4% (inactive).

As for `COc1ccc2[nH]c3c(=O)n(Cc4ccco4)cnc3c2c1`, the inhibition was 21.8% (inactive).

Take `CC1Oc2ccccc2N(Cc2cccnc2)C1=O` (stereo not drawn): the inhibition is 26.8% (inactive).

As to `CN(C(=O)CSc1nnnn1-c1ccccc1)C1CCCCC1`, the inhibition is 71.1% (active).

Turning to `COc1ccc(OC)c2[nH]c(=O)c(CCNC(=O)C(C)(C)C)cc12`, the inhibition was 13.1% (inactive).

`COc1ccc(N2CCN(Cc3ccc(Br)s3)CC2)cc1`: the inhibition is 96.1% (active).

For the compound `Cn1ccs/c1=N\S(=O)(=O)c1ccc(C(C)(C)C)cc1`, the inhibition is 65% (active).

For the compound `Cc1cc(C)c2c(-n3cccc3)c(C(=O)NNS(=O)(=O)c3ccc(F)cc3)sc2n1`, the inhibition is 31% (inactive).

`C=CCn1c2ccccc2c2nnc(SC(CC)C(=O)Nc3nc(C)c(C(=O)OCC)s3)nc21` (stereo not drawn): the inhibition is 48.6% (inactive).

Take `O=C(O)CSCc1nc2ccccc2s1`: the inhibition was -10.2% (inactive).

For `CC1(C)Cc2cccc(OCC(=O)Nc3nccs3)c2O1`, the inhibition was 60.6% (active).

Take `CCc1ccc(/C=N/NC(=O)c2ccc(OC3CCCC3)cc2)s1`: the inhibition is 25.8% (inactive).

Take `CCc1ccc2c(c1)cc(CN(C(=S)Nc1ccccc1Cl)C1CC1)c1nnnn12`: the inhibition is -11.2% (inactive).

Turning to `COc1ccccc1CNC(=O)C1CCCN(S(=O)(=O)c2cccc3cccnc23)C1` (stereo not drawn), the inhibition was 16% (inactive).

For the compound `CC(=O)c1ccc2c(c1)c1ccccc1n2CC(C)C`, the inhibition was 16.4% (inactive).

For the compound `Cc1ccc(S(=O)(=O)NCC(=O)N(CC(=O)NC(C)(C)C)Cc2cccs2)cc1`, the inhibition is -10.5% (inactive).

`FC(F)(F)c1cc(-c2ccco2)nc(NCc2ccc(Cl)cc2)n1`: the inhibition was 57% (active).

In the case of `COc1ccc(CNC2CCCCC2)cc1`, the inhibition is 69.4% (active).

As for `Cn1nnnc1SCC(=O)N1CCN(Cc2ccccc2)CC1`, the inhibition is 38.9% (inactive).

For `O=S(=O)(O)CCN1CCOCC1`, the inhibition was 2.1% (inactive).

With `CC(C)c1nnc(NC(=O)C2CCCN2S(=O)(=O)c2ccc(Cl)cc2)s1` (stereo not drawn), the inhibition was 17.2% (inactive).

Source of the values: PubChem BioAssay AID778 (Sanford-Burnham Center for Chemical Genomics, 2007).
